# Screens deposited in PubChem by National Center for Advancing Translational Sciences (NCATS).
# The list is not random: actives were taken first. Their share in the collection is about 10%.
# JMJD2A Tudor inh – qHTS Assay for Inhibitors of JMJD2A-Tudor Domain; AlphaScreen JMJD2A-Tudor / H3K4me3 peptide binding; Potency, µM (highest dose often 114 µM), most hits filed as inhibitors; 390,000 tested, 4.4% active; further: nearly all actives have a fitted effect of over 50% in size
# BAZ2B inh – qHTS Assay for Inhibitors of BAZ2B; Bromodomain adjacent to zinc finger domain protein 2B (Homo sapiens), Q9UIF8; AlphaScreen BAZ2B-H3K14Ac peptide displacement; Potency, µM (highest dose often 114 µM), most hits filed as inhibitors; 360,000 tested, 4.4% active; further: nearly all actives have a fitted effect of over 60% in size
#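 Complex of BAZ2B and biotin-H3K14Ac (50 nM apiece) forms over 30 min at RT, then faces library compounds up to 110 uM for another 30 min; AlphaScreen beads added, 20 min dark incubation, luminescence read.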
# HP1b binding inh – HTS for Inhibitors of HP1-beta Chromodomain Interactions with Methylated Histone Tails; AlphaScreen HP1-beta / biotin-H3K9me3 peptide binding; Potency, µM (doses to about 114 µM), actives largely listed as inhibitors; 390,000 tested, 0.56% active; AID 540317, 2011; further: nearly all actives have a fitted effect of over 70% in size
#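 AlphaScreen: HP1-beta (50 nM) preformed 30 min with biotin-H3(1-18)K9me3 peptide (50 nM) in PBS pH 7.4, 0.01% Tween-20. Compound added for 30 min at RT, then streptavidin donor/nickel chelate acceptor beads (10 ug/mL) for 30 min.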
# G9a block – qHTS Assay for Inhibitors of Histone Lysine Methyltransferase G9a | Histone-lysine N-methyltransferase EHMT2 (Homo sapiens), Q96KQ7 | G9a H3K9 monomethylation, AlphaScreen, 2 h | Potency, µM (series often up to 102 µM), usual class: inhibitors | 350,000 tested, 8.8% active; further: nearly all actives have a fitted effect of over 75% in size
#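 Chemiluminescent proximity detection of H3K9 monomethylation, read after 10 min bead incubation in the dark. Reaction: 20 nM G9a, 500 nM biotin-H3K9 peptide, 20 uM SAM cofactor, 2 h, room temperature, following 15 min enzyme-compound preincubation.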
# CtBP-E1A blk – qHTS Assay for Inhibitors of the CtBP/E1A Interaction | 340,000 tested, 0.49% active | activity change, % (test concentration not listed) | AlphaScreen GST-E1A/His-CtBP binding, 1536-well; active compounds read low; in the data active means activity change below about -65%; inconclusive means mostly about -30% to -63%
#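 AlphaScreen with 125 nM GST-E1A and 125 nM His-CtBP (5X stocks) in Tris pH 8.0, 300 mM NaCl, BSA, Tween 20, TCEP. Compounds preincubated 2 h at 37 deg C, then glutathione donor/nickel acceptor beads added for 1 h at 37 deg C in dark.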
# Six1-Eya2 blk – qHTS Assay for Inhibitors of the Six1/Eya2 Interaction. AlphaScreen GST-Six1/His-Eya2 binding, biochemical; active compounds read low. activity change, % (no concentration beside the values). 360,000 tested, 0.56% active. AID 651725, 2012; in the data active means activity change below about -65%; inconclusive means mostly about -30% to -63%
# Target sequence (O00167 whole entry, looked up): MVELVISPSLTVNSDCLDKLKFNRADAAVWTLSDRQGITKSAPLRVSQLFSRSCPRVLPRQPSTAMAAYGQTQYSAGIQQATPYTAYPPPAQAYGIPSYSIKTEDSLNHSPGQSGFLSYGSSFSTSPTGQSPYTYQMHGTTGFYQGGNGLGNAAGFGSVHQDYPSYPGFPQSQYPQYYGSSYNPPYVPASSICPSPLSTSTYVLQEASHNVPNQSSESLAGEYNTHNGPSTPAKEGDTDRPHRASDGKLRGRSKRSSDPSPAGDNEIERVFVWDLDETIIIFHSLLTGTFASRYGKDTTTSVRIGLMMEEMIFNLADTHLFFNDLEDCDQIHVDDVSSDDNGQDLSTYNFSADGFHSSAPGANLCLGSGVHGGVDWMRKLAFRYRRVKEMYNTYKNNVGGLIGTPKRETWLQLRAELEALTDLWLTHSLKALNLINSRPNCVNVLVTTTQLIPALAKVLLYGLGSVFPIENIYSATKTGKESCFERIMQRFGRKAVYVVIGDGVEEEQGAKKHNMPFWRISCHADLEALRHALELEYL
# Target sequence (Q15475 whole entry, looked up): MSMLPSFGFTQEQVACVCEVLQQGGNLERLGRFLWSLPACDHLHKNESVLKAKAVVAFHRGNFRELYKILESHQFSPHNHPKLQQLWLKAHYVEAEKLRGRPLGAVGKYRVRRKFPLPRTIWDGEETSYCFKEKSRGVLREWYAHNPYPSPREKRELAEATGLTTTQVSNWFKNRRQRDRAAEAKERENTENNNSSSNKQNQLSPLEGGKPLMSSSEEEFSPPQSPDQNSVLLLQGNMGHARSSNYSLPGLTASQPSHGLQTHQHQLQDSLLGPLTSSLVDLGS
#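 AlphaScreen with GST-Six1 and His-Eya2 (5X mix: 250 nM and 500 nM), glutathione donor and nickel acceptor beads; buffer 50 mM Tris pH 8.0, 300 mM NaCl, 1 mM TCEP; 1 h at 37 C in the dark.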
# Numbers stand for hits; n = inactive; u = inconclusive; x = no result shown; ! = a repeat was not active; [ ] = remark or other dose. Unless noted, the call rests on the fitted dose curve; in most records, active means well fitted inhibition curve with a large enough effect; inconclusive means small, poorly fitted or top-dose-only effect; inactive means no such curve, though single readings can be large or run the other way.
SMILES,JMJD2A Tudor inh,BAZ2B inh,HP1b binding inh,G9a block,CtBP-E1A blk,Six1-Eya2 blk
CC(C)(C)OC(=O)Cc1nnc(-c2cc3ccccc3[nH]2)s1,n,x,x,x,x,x
Cc1cc(O)c(NC(=O)c2ccc(Br)o2)cc1C,n,50.1µM,n,n[12.7 µM],n,n
N#CC1=C(N)Oc2cc(O)c(Cl)cc2C1c1cccnc1 (configuration not stated),n,n,n,32µM,x,n
Cc1cc(OCC(=O)Nc2ccc(C(=O)OC3CCCCC3)cc2)cc(C)c1Cl,n,n,n,n,x,x
O=C(O)c1ccccn1,4µM,2.8µM,n,0.56µM!,-66,u
Cc1ccc(C(OCC(O)CN2CCCCC2CO)c2ccccc2)cc1 (configuration not stated),44.7µM,50.1µM,n,n[12.7 µM],n,n
Cc1ccc(NCc2ccccc2-c2nnc(-c3ccccc3Cl)o2)c(C)c1,u,u,n,n,x,x
O=C(NNS(=O)(=O)c1ccc([N+](=O)[O-])cc1)c1ccccc1,u,x,n,x,n,n
COc1ccc(CN2CCN(C(=O)c3ccco3)CC2)c(OC)c1OC,25.1µM,x,u,x,n,n
CCn1c(=O)c(=O)n(CC)c2cc(N3CCCCC3)c(NC(=O)c3ccc(OC)c(OC)c3)cc21,n,n,n,n,x,x
COc1ccc(Cl)cc1S(=O)(=O)n1nnc2ccccc21,n,u,n,50µM,n,n
Cc1oc(-c2ccccc2F)nc1CS(=O)CC(=O)NC(C)C (configuration not stated),n,n,n,u,x,x
CC(=O)Nc1ccc2c(c1)OCCO2,n,n,n,n,n,n
Cc1ccc(C2c3cccn3CCN2S(=O)(=O)c2ccc([N+](=O)[O-])cc2)cc1 (configuration not stated),u,7.08µM,u,14.1µM,x,x
CCSc1ccc(-c2ccco2)nn1,n,n,n,18µM,n,n
CCOc1ccc(N=C2NC(=O)C(CC(=O)O)S2)cc1 (configuration not stated),n,n,n,n[12.7 µM],n,n
CCS(=O)(=O)c1ncc(N(Cc2ccccc2)Cc2ccco2)c(C(=O)Nc2ccc(C)c(C)c2)n1,n,u,n,u,x,x
c1ccc(-c2cn(C[C@H]3CC[C@H](Cn4cc(-c5ccccn5)nn4)O3)nn2)nc1,0.891µM,0.794µM,n,x,-90.2,-91.7
CCN(c1cccc(C)c1)S(=O)(=O)c1ccc2[nH]cc(C(=O)NCCCOC)c(=O)c2c1,n,n,n,n,x,x
COc1ccc(C2CC(=O)Oc3ccc(O)cc32)cc1 (configuration not stated),x,x,x,35µM,x,x
O=C(CSS(=O)(=O)O)N1CCN(C(=O)c2ccoc2)CC1,n,n,n,20µM,n,n
Cn1c(=O)n(C)c2cc(N3CCOCC3)c(NC(=O)c3ccc(Cl)cc3)cc21,n,n,n,n,x,x
COc1ccc(NC(=O)C(CC(=O)O)Cc2ccccc2)cc1 (configuration not stated),n,n,n,u,n,n
CC(Cc1n[nH]c(=S)o1)c1ccccc1 (configuration not stated),u,u,n,8.91µM,x,n
CCc1nc(SCC(=O)c2cccc([N+](=O)[O-])c2)n[nH]1,40µM,n,u,u,n,n
SMILES,JMJD2A Tudor inh,BAZ2B inh,HP1b binding inh,G9a block,CtBP-E1A blk,Six1-Eya2 blk
NNC1=N[C@H]2CS(=O)(=O)C[C@H]2S1,8.9µM,n,n,n,n,n
Cc1ccccc1-n1c2nc(=O)n(C)c(=O)c-2cc2ccccc21,n,n,n,n,n,n
Cc1noc2ncnc(NCc3ccc(Cl)cc3)c12,n,n,n,n,x,x
CC1C(=O)N2CCCc3cc(NC(=O)C(=O)NCCc4ccccc4)cc1c32 (configuration not stated),n,n,n,n[0.501 µM],n,n
COc1ccc(-c2nnc3sc(COc4ccccc4)nn23)cc1,n,n,n,n,n,n
CCOc1cc(/C=C/c2nc3cc(C)c(C)cc3s2)ccc1OCC(=O)N1CCOCC1,n,n,n,13µM,n,n
O=C(NCCC1=CCCCC1)c1ccc2c(c1)N(Cc1ccc(Cl)cc1)C(=O)c1ccccc1S2=O (configuration not stated),n,n,n,n,x,x
Cc1ccc(/C=C/c2ccc3cccc(O)c3n2)s1,n,n,n,28µM,n,n
CCOC(=O)C1=C(C)N(CCCCCC(=O)O)C(=O)NC1c1ccc(Br)cc1 (configuration not stated),u,n,n,50µM,n,n
O=C(O)c1c[nH]c2ccc(S(=O)(=O)N3CCN(c4ccc(F)cc4)CC3)cc2c1=O,u,u,n,u,n,n
CCn1c(CCCCc2n[nH]c(=S)n2CC)n[nH]c1=S,4.5µM,n,u,20µM,n,n
CN(C)C1C(=O)C(C(N)=O)=C(O)[C@@]2(O)C(=O)C3=C(O)c4c(O)ccc(Cl)c4C(O)[C@H]3C[C@@H]12 (some centres not stated),x,x,x,n[2.33 µM],x,x
O=C(CSc1cccc2cccnc12)OCC(=O)c1ccccc1,35.5µM,n,n,n,-93.3,-87.7
Cc1noc(C)c1C(=O)N1CCC2(CC1)CN(c1ncccn1)C2,x,x,x,n[12.7 µM],x,x
Cc1ccc(CNC(=O)COC(=O)c2cncc(Br)c2)cc1,n,n,n,u,n,n
COc1cccc(-c2cc(=O)c3cc(NC(=O)c4ccccc4)ccc3[nH]2)c1,n,n,n,n,n,n
O=C(COC(=O)c1ccccc1NCCO)NCc1cccs1,u,n,n,45µM,n,n
CC(=O)Nc1ccc(C)c([N+](=O)[O-])c1,n,n,n,n,n,n
Cn1c(SCc2n[nH]c(=S)o2)nnc1-c1ccccc1,u,n,n,u,n,n
O=C(CN1C(=O)C2CCCCC2C1=O)Nc1nc(-c2ccccn2)cs1 (configuration not stated),79µM,35µM,u,u,-84,-84
O=C(NCc1ccccc1)c1cccn1-c1nnc(N2CCCC2)s1,n,n,n,n,x,x
